Holding throughout (assay): NCI-60 one-dose screen, 48 h (100 = growth as untreated, 0 = no growth, -100 = all killed)
What all share (conditions): 10 µM

In assay [1] the test system is HCT-15 colon.
In assay [2] the test system is HT29 colon.
For assay [3], the system named is SNB-75 CNS.
The test system of assay [4] is SNB-19 CNS.
Assay [5] has as its system U251 CNS.
The subject of assay [6] is PC-3 prostate.
Assay [7] has as its system SK-MEL-5 melanoma.
Assay [8] has as its system UACC-62 melanoma.
Assay [9] deals with LOX IMVI melanoma.
Assay [10] deals with SK-MEL-28 melanoma.
Assay [11] deals with SK-MEL-2 melanoma.
Assay [12] concerns EKVX NSCLC.
Assay [13] has as its system SN12C renal.
Assay [14] deals with UO-31 renal.
In assay [15] the test system is TK-10 renal.
Assay [16] relates to ACHN renal.
Assay [17] relates to CAKI-1 renal.
Assay [18] relates to A498 renal.
For assay [19], the system named is CCRF-CEM leukemia.
For assay [20], the system named is MOLT-4 leukemia.

About 83,000 compounds went through this panel and 20% of them were active in at least one assay; those are over-represented in the sample as a whole.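 Each cell line was grown in a 96-well plate and treated with one concentration of compound for 48 hours. Values below 10 were considered active.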 Unmarked numbers belong to inactive results. The source made the active and inactive calls.

In the case of `COc1cc(/C=C/C(=O)c2cc(-c3ccccc3)ccc2O)cc(OC)c1OC`, the growth is 70% in [1]; 82.4% in assay [2]; 93.1% in assay [3]; 93.3% in assay [4]; 75.7% in assay [5]; 49.4% in assay [6]. Besides, the growth in assay [7] is 51.8%; in assay [8] it was 58.8%; in assay [9] it was 52.6%; in assay [10] it was 98.1%; in [11] it was 77.2%; in assay [12], 54%. Also, the growth in assay [13] was 76.2%; in assay [14], 53.4%; in [15] it was 105%; in assay [16] it was 77.3%; in assay [17] it was 61.6%; in [18] it was 74.3%. Moreover, the results for the growth in [19] and in assay [20] were 8.52% (active) and 28%, respectively.
Turning to `COC1OC2COC(c3ccccc3)OC2C(=O)C1NC(=O)c1ccccc1` (centres undefined), the growth in assay [1] was 101%; in assay [2] it was 105%; in [3], 83%; in assay [4] it was 94.9%; in [5], 109%; in assay [6] it was 85%. Also, the growth is 108% in [7]; 93.7% in [8]; 90.1% in [9]; 109% in assay [10]; 94% in [11]; 79.5% in [12]. Further, the growth was 96.7% in assay [13]; 72.5% in assay [14]; 108% in assay [15]; 98.9% in assay [16]; 88.9% in [17]; 116% in assay [18]. Further, the growth in assay [19] is 97.7%.
For `CC1(C)Cc2c(cn(Cc3ccccc3)c2-c2ccccc2)-c2oncc21`, the growth in assay [1] was 101%; in assay [2], 79.6%; in assay [3], 103%; in assay [4], 110%; in assay [5] it was 88.9%; in assay [6] it was 86.2%. The growth was 83.5% in assay [7]; 86.7% in [8]; 90.2% in assay [9]; 112% in assay [10]; 102% in assay [11]; 85.2% in assay [12]. Also, the growth is 97% in assay [13]; 89.7% in [14]; 106% in assay [15]; 99.9% in assay [16]; 79.8% in assay [17]; 126% in assay [18]. In addition, the growth in assay [19] is 94.2%; in assay [20], 86.1%.
Consider `COC(=O)CCCCCCCCC(C)c1ccc(C(C)=O)cc1` (centres undefined), for which the growth was 103% in assay [1]; 101% in [2]; 122% in assay [3]; 110% in [4]; 107% in assay [5]; 106% in assay [6]. Also, the growth was 111% in assay [7]; 116% in assay [8]; 98.2% in assay [9]; 130% in [10]; 96% in [11]; 95.3% in assay [12]. Moreover, the growth in assay [13] was 110%; in [14], 96.9%; in assay [15] it was 98.3%; in assay [16], 99.3%; in assay [17] it was 97.6%; in assay [18], 112%. The growth is 111% in assay [19] and 89.8% in assay [20].
`CCN1CCOC1C(C)C` (centres undefined): the growth in assay [1] was 105%; in assay [2], 99.3%; in assay [3], 99.8%; in [4], 113%; in assay [5] it was 102%; in assay [6], 93.4%. Also, the growth in assay [7] was 106%; in assay [8], 105%; in assay [9], 102%; in [10], 108%; in assay [11], 95.3%; in assay [12], 107%. In addition, the growth in [13] is 99.8%; in assay [14], 79.5%; in assay [15] it was 130%; in assay [16], 102%; in assay [17], 98.2%; in [18], 98.8%. For the same compound, the figures for the growth in assay [19] and in [20] were 103% and 94.3%, respectively.
Consider `Cn1c(N)c(N=Cc2ccccc2)c(=O)n(C)c1=O`, for which the growth in assay [1] is 103%; in assay [2] it was 101%; in [3] it was 91.4%; in assay [4] it was 105%; in [5], 110%; in assay [6], 105%. Moreover, the growth in [7] was 108%; in assay [8], 115%; in assay [9], 104%; in assay [10], 110%; in [11], 97.1%; in assay [12], 100%. Also, the growth in assay [13] is 104%; in assay [14], 81.5%; in [15] it was 117%; in [16], 104%; in [17], 98%; in [18] it was 116%. The results for the growth in assay [19] and in [20] were 112% and 99.4%, respectively.
With `O=CNc1c(Cl)cc2c(c1Cl)Cc1cc([N+](=O)[O-])ccc1-2`, the growth in assay [1] was 29.3%; in [2], 58.4%; in [3], 65.6%; in [4], 87.5%; in assay [5], 78.1%; in assay [6], 40.2%. The growth in assay [7] is 5.14% (active); in [8], 48.8%; in assay [9], 55.7%; in [10] it was 106%; in [11], 38.1%; in [12], 30.7%. Also, the growth in assay [13] is 80.6%; in [14], 71.7%; in assay [15], 90.3%; in assay [16] it was 68.7%; in [17] it was 82.1%; in [18], 85.9%. Besides, the growth in assay [19] was 14.7%; in [20] it was 33%.
Take `[O-]c1c[n+](-c2ccc(Cl)cc2)no1`: the growth in assay [1] was 99.4%; in [2], 118%; in [3], 90.4%; in [4] it was 95.9%; in [5] it was 102%; in assay [6] it was 91.4%. Also, the growth in assay [7] was 95.6%; in [8], 91.5%; in assay [9] it was 98%; in assay [10] it was 109%; in [11], 102%; in assay [12], 103%. Besides, the growth in assay [13] is 92.9%; in assay [14] it was 84.8%; in assay [15], 116%; in assay [16], 106%; in assay [17] it was 108%; in assay [18] it was 98.7%. Also, the figures for the growth in assay [19] and in assay [20] were 111% and 102%, respectively.

The values above are taken from PubChem BioAssay (NCI).
